The supplement of paper PMC11018630
Structures can show the parent of a compound that is named as a salt. ± gives the standard deviation of the averaged measurements. Whole data set: some 1,100 compounds, median “day of extracellular matrix detachment from plate” near 16, cut for the lowest 2% near 10. The list comes from a sample in which the lowest values are over-represented; it also holds similar structures and randomly drawn compounds.

Each compound was assayed on RDEB dermal fibroblasts EB71 (assay: day of extracellular matrix detachment from plate (days); higher = delayed detachment (less fibrotic matrix)). Settings: compound concentration: 10 uM.

In order of rising “day of extracellular matrix detachment from plate” value:
1. CNC[C@H](O)c1ccc(O)c(O)c1 [Epinephrine Bitartrate]  9
2. CCCNS(=O)(=O)Nc1ncnc(OCCOc2ncc(Br)cn2)c1-c1ccc(Br)cc1 [Macitentan]  9.67 ± 1.1
3. C#C[C@]1(O)CC[C@H]2[C@@H]3CCc4cc(OC)ccc4[C@H]3CC[C@@]21C [Mestranol]  10 ± 1.7
4. CNC[C@@H](O)c1ccc(O)c(O)c1 [L-Adrenaline]  10 ± 1.7
5. CC(C)NCC(O)c1ccc(O)c(O)c1 (configuration not stated) [Isoprenaline HCl]  11 ± 1.7
6. O=C(/C=C/C=C/c1ccc2c(c1)OCO2)N1CCCCC1 [Piperine]  11 ± 1.7
7. CCC(C)(C)c1ccc(CC(C)CN2C[C@@H](C)O[C@@H](C)C2)cc1 (some centres not stated) [Amorolfine HCl]  12
8. CNC[C@H](O)c1cccc(O)c1 [Phenylephrine HCl]  12
9. CCOc1cc([C@@H](CS(C)(=O)=O)N2C(=O)c3cccc(NC(C)=O)c3C2=O)ccc1OC  12.7 ± 2.9
10. O[C@H]1[C@H](O)[C@@H](O)[C@H](O)[C@@H](O)[C@H]1O [i-Inositol]  13
11. O=C(O)c1cc(=O)c2ccccc2o1 [Chromocarb]  13
12. Cc1c(-c2ccnn2C)cc(C(=O)NCc2ccc(S(C)(=O)=O)cn2)c(=O)n1-c1cccc(C(F)(F)F)c1 [Alvelestat (AZD9668)]  13.7 ± 1.1
13. C#C[C@]1(O)CC[C@H]2[C@@H]3CCc4cc(O)ccc4[C@H]3CC[C@@]21C [Ethinyl Estradiol]  14
14. CS(=O)(=O)c1ccc(C(=O)Nc2ccc(Cl)c(-c3ccccn3)c2)c(Cl)c1 [Vismodegib (GDC-0449)]  14.3 ± 1.1
15. OCC(O)CN1CCN(c2ccccc2)CC1 (configuration not stated) [Dropropizine]  15
16. S=c1[nH]cnc2nc[nH]c12 [Mercaptopurine (6-MP)]  15 ± 1.7
17. O=C1CC[C@@H](C(=O)N2CSC[C@H]2C(=O)O)N1 [Pidotimod]  15.3 ± 2.3
18. COc1cccc(-c2ccc(NC(=O)C3=C(C(=O)O)CCC3)c(F)c2)c1 [Vidofludimus]  16.3 ± 1.1
19. CNC[C@H](O)c1ccc(O)c(O)c1 [Epinephrine HCl]  16.3 ± 4
20. NC[C@H](O)c1ccc(O)c(O)c1 [Noradrenaline bitartrate monohydrate]  16.7 ± 2.3
21. Cc1ccsc1C(=CCCN1CCC[C@@H](C(=O)O)C1)c1sccc1C [Tiagabine]  17
22. Cc1ccsc1C(=CCCN1CCC[C@@H](C(=O)O)C1)c1sccc1C [Tiagabine hydrochloride]  17.2 ± 2
23. C=C1CC[C@H](O)C/C1=C/C=C1\CCC[C@]2(C)[C@@H]([C@H](C)/C=C/[C@H](C)C(C)C)CC[C@@H]12 [Vitamin D2]  18
24. CC(=O)/N=c1/sc(S(N)(=O)=O)nn1C [Methazolamide]  18
25. O=C1C(O)=C([C@H]2CC[C@H](c3ccc(Cl)cc3)CC2)C(=O)c2ccccc21 [Atovaquone]  18
26. O=C([O-])C(O)[C@H](O)[C@@H](O)[C@H](O)[C@H](O)CO.O=C([O-])C(O)[C@H](O)[C@@H](O)[C@H](O)[C@H](O)CO.[Ca+2] (some centres not stated) [Calcium Gluceptate]  18
27. C#C[C@]1(O)CC[C@H]2[C@@H]3CCC4=CC(=O)CC[C@@H]4[C@H]3CC[C@@]21C [Norethindrone]  19
28. CC(C)(C)NCC(O)c1ccc(O)c(CO)c1 (configuration not stated) [Salbutamol Sulfate]  19
29. COc1cc(OC)c(C(=O)CCCN2CCCC2)c(OC)c1 [Buflomedil HCl]  20 ± 1.7
30. CC[C@H](Nc1ncnc2[nH]cnc12)c1nc2cccc(F)c2c(=O)n1-c1ccccc1 [CAL-101 (Idelalisib, GS-1101)]  22.3 ± 1.1
31. O=c1[nH]c(=O)n([C@H]2C[C@H](O)[C@@H](CO)O2)cc1I [Idoxuridine]  23
32. Cc1cc(/C=C/C#N)cc(C)c1Nc1ccnc(Nc2ccc(C#N)cc2)n1 [Rilpivirine]  27
